# Reference: the supplement of paper PMC3334620
# Over roughly 33,000 sequences, “E-score (-0.5 to 0.5)” has its median near -0.021; the highest 2% begin near 0.32. Shown is part of a subset that was picked to be rich in the highest values.
# Target: T1, Zap1 (UniProt P47043)
# T1 sequence: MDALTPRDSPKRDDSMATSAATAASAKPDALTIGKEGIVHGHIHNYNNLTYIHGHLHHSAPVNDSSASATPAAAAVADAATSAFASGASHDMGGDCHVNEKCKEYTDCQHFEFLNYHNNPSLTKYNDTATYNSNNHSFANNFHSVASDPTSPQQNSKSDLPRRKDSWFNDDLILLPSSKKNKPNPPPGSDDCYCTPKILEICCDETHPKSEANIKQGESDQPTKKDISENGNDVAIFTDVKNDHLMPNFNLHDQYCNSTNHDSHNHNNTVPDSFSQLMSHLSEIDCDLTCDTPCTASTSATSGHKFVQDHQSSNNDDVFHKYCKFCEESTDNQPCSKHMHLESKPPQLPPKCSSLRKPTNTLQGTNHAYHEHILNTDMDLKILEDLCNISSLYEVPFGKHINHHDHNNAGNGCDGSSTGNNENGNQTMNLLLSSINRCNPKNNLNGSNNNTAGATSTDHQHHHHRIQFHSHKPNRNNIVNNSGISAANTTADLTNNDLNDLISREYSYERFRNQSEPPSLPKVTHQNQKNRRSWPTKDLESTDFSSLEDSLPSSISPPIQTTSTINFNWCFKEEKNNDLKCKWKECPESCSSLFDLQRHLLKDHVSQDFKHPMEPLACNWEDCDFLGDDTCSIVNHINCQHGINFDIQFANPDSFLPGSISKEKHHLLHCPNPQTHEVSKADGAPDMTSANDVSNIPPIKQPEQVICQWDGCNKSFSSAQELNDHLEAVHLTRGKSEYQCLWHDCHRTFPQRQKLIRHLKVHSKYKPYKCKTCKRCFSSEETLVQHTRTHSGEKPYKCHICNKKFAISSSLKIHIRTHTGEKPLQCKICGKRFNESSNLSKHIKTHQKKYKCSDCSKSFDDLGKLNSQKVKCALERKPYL
# Test: PBM E-score (8-mer binding enrichment) (E-score (-0.5 to 0.5)); higher = stronger / more preferred TF binding
# Conditions: protein concentration: 200 nM; construct: GST-full length
# Method in brief: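 For each ungapped eight-base word taken together with its reverse complement, the Universal PBM Analysis Suite assigned an E-score. Binding data came from GST-tagged yeast transcription factors, applied at about 100-200 nM, on universal all-10-mer Agilent arrays made double-stranded by primer extension. Fluorescent anti-GST marked bound protein, and scans were normalised with masliner.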
row,Sequence,PBM E-score
1,AAACCTTA,0.288
2,GATGGTAC,0.199
3,ACCCCTAA,0.278
4,CTAACCTC,0.305
5,ACTAACCA,0.282
6,GTAGGGCA,-0.143
7,GGAACCGA,-0.0122
8,TACCTAGA,0.163
9,AGCGCACT,-0.293
10,CCCTCTGA,0.0399
11,CAGGTGTC,-0.0194
12,ACTAGCTG,-0.214
13,ACCTTGGA,0.195
14,TAGAGTCA,-0.166
15,GCCAGGGA,-0.174
16,GATACTCA,-0.029
17,CATCAGGA,0.0932
18,CTAGCTCA,-0.147
19,ACCTCTAT,0.293
20,CTACCCCA,0.139
21,CTTTCTTC,-0.0581
22,TCCCATAA,0.182
23,ACATGCCG,-0.241
24,GATTCCTA,0.0308

row,Sequence,PBM E-score
1,AGACGCTA,-0.167
2,AAAGGTCT,0.238
3,GCTTTACA,-0.0896
4,ACCTTTAT,0.352
5,AGGTTGTA,0.338
6,AAGTAACT,-0.0363
7,CAGGGGTC,0.321
8,GATATATA,0.2
9,ACCCTGAA,0.399
10,GGGCTTAA,-0.0211
11,ACCATCGT,-0.0674
12,AGGATCTG,-0.242
13,AGTCCTCG,-0.272
14,ACCATTTC,0.126
15,TCCACGAA,0.111
16,CCAGGCCG,-0.0809
17,AAGAACTC,0.0396
18,ACGCATAC,-0.101
19,CACTAGCA,-0.00655
20,CGATAGAG,-0.236
21,AGTGCGAA,-0.172
22,CGCGGTGA,0.144
23,GCGGGGCC,-0.0181
24,GTCCTTAA,0.268

row,Sequence,PBM E-score
1,CCCCCTTA,-0.365
2,ACCGATAC,0.0986
3,TAACCTCA,0.418
4,AAGTTAGT,-0.0228
5,AAGTTGAT,-0.14
6,ACGGTAAC,0.364
7,GCTGTGGA,-0.0748
8,GCCCTTCA,0.0388
9,ACCCGTAA,0.333
10,CCACAAGG,0.33
11,ATAACCGA,0.349
12,GACTGTAC,-0.147
13,AAGGGTAG,0.375
14,GAAATAAC,0.221
15,AGAGCTAC,-0.184
16,ATCATCGC,-0.0946
17,AACCCCTG,0.347
18,CTGTTACA,0.0543
19,AAACAGGT,0.135
20,AAGCTTGT,0.15
21,ACAGCGAC,-0.152
22,AGAGTAAG,0.0042
23,AGTCATGA,0.0992
24,CGTAATCA,0.196

row,Sequence,PBM E-score
1,CACAACAA,0.0567
2,AAGTTACT,-0.0263
3,AGATAACC,0.435
4,AGGGTAGA,0.135
5,CGAACCTA,0.00467
6,AGGTACCA,0.347
7,CGCCTTCA,-0.26
8,CCACATCG,0.0835
9,CCTGGTTA,0.306
10,CGATGGCG,-0.284
11,GCATGACC,0.234
12,ACCCTAAC,0.414
13,ATGGTTAC,0.471
14,AGATCAGA,-0.0903
15,GCATAGGA,-0.135
16,CGGTCACC,0.276
17,GCCCTTTA,-0.0495
18,ACCTTGCT,0.218
19,AGTAAACC,0.177
20,AAAAACCC,0.196
21,AGATACCG,0.0651
22,ACATAGCC,-0.0651
23,AGGTTGGG,0.232
24,AGAGGGTC,0.213

row,Sequence,PBM E-score
1,CCCCCTAG,-0.343
2,CAGCTAAA,0.0244
3,CCTGGCCC,-0.0746
4,CGTGAAGC,-0.326
5,CAAAGGTC,0.314
6,CTAACCGC,0.223
7,CGGTATAA,0.0772
8,GCGTTACA,0.126
9,GGTGATGA,0.338
10,CAATGCAA,0.0301
11,ATAACCAC,0.46
12,CGGTCATA,0.201
13,CACAACCC,0.414
14,GATTAACC,0.173
15,AGGGGTAC,0.398
16,GGGGTACA,0.249
17,GTGACCAA,0.305
18,CCAGTTAG,0.00998
19,GGGTACAC,0.141
20,AAAGGGTT,0.396
21,CATGACCC,0.38
22,ACCTTTTG,0.364
23,ACGATGCG,-0.223
24,GATCATTA,0.0548

row,Sequence,PBM E-score
1,ACCAGGGT,0.358
2,TACCTAAA,0.199
3,ACAATACC,0.252
4,ATGAGGTA,0.324
5,GTCCCAAA,0.0529
6,GAGTTAAC,0.00603
7,GAGGTAAA,0.199
8,AACGCTGG,-0.174
9,CGACTGGA,-0.193
10,CAACCCAA,0.272
11,CGTCAGTC,-0.206
12,ACAGGGTG,0.199
13,CAGTTACG,-0.0217
14,ATTCGACC,0.0544
15,CAGGGTCC,0.14
16,GACCCTGC,0.283
17,CTGGGTTA,0.369
18,GTACCTTA,0.265
19,GTTATATA,0.359
20,GCCGAGGC,-0.0423
21,GACCCGAA,0.175
22,CGCCCATC,-0.171
23,ACCCTCCA,0.341
24,AAGGTAAT,0.322

row,Sequence,PBM E-score
1,GTGCTGAA,-0.117
2,AGCTTGGG,-0.06
3,ATGCTAGG,-0.159
4,CATGACCA,0.284
5,ATTACCTC,0.32
6,AAAGGTAG,0.247
7,ATAGAAGC,-0.0622
8,CCGAAGCA,-0.176
9,GTACCCAA,0.234
10,ATAGGGTA,0.38
11,ACCAGCGC,-0.0562
12,AACCGCGT,0.227
13,GGCCTTAA,0.319
14,AGTAACCC,0.443
15,ATACCCAA,0.247
16,ACTACCCT,0.445
17,AAGGTATG,0.226
18,CTCAACCA,0.00637
19,GGCGGTTA,0.324
20,CCATCCAG,-0.155
21,CTTAGGGC,0.0876
22,CACGGGTA,0.237
23,GGAATCCA,-0.115
24,ACCTAGGA,0.159

row,Sequence,PBM E-score
1,CAGATGAA,-0.103
2,CTAGGGAA,-0.037
3,GGGTTACA,0.468
4,AGGGTACT,0.441
5,TGACCAAA,0.28
6,CTGGGTTC,0.0979
7,CTCGCGAC,0.0966
8,CCGGTACG,-0.136
9,GCCAGCAC,-0.171
10,AGGTACTA,0.29
11,CCCCACCA,0.119
12,AGTAAAGG,0.132
13,GGCCCTGA,-0.137
14,AGTTGTGA,0.193
15,GACCTCTA,0.318
16,CATGACGC,-0.108
17,GATACCCA,0.184
18,CTACCCCC,-0.295
19,GTTGAAGA,-0.0696
20,AGATGGAT,-0.254
21,CTAACCGA,-0.035
22,ACCCTCGT,0.358
23,AACAGCGG,-0.195
24,GCCGCATA,0.102

row,Sequence,PBM E-score
1,GAGGGTGA,0.126
2,CGAACACA,0.085
3,ACCAGCGG,0.0819
4,CGCCAATC,-0.11
5,AAATAGCA,-0.171
6,CCGGGTAC,0.348
7,ACGGTTGG,-0.0119
8,AGGTACAA,0.15
9,GGTGACCA,0.283
10,CGAATGAG,-0.106
11,GGTTTACA,0.17
12,CTGGTTAC,0.412
13,GTCAGAAC,0.0394
14,GCGGTACC,0.418
15,ATTATACG,0.0915
16,ACCTTTTC,0.254
